The compounds below were run on Plasmodium falciparum (assay: GSK_TCMDC: Inhibition of Plasmodium falciparum 3D7 in whole red blood cells, using parasite LDH activity as an index of growth. Test compounds present at 2uM).
Type: functional

How did the Inhibition turn out when `Cc1cccc(Oc2cccc3[nH]nc(N)c23)c1` was run?
The Inhibition was 85%.

How did the Inhibition turn out when `COCCNCc1ccc(-c2ccc(CNC3CCN(Cc4ccccc4)CC3)cc2)cc1.O=C(O)C(F)(F)F` was run?
The Inhibition was 100%.

`O=C(/C=C/c1ccc(Cl)c(Cl)c1)N1CCC(CN2CCC(c3c[nH]c4ccncc34)CC2)CC1` was tested. Which Inhibition did it give?
The Inhibition was 100%.

Which Inhibition does the source give for `CCCNC(=O)C1Cc2c([nH]c3ccc(Br)cc23)C2(CCN(CCc3ccccc3)CC2)N1` (stereo not given) here?
Its Inhibition is 99%.

How did the Inhibition turn out when `Cc1nc(-c2ccc(-c3ccc(C(=O)Nc4ccc(C(C)C)c(OCCN(C)C)c4)cc3)c(C)c2)no1.O=C(O)C(=O)O` was run?
Its Inhibition is 99%.

With `O=C(NCCCCN1CCN(CC=Cc2ccccc2)CC1)c1ccc(NC(=O)c2cc(Cl)cc(Cl)c2)cc1` as the compound, how does the Inhibition read?
The Inhibition was 100%.

Which Inhibition does the source give for `CCCCCCCOc1ccc(NC(=O)Nc2ccc(Cn3ncc(N4CCCNCC4)c(Cl)c3=O)cc2)cc1.O=C(O)C(F)(F)F` here?
Its Inhibition is 87%.

For `Cc1ccc(C(=O)NC2C(=O)NC2c2ccccc2)c(C)c1` (stereo not given), which Inhibition is on record?
Its Inhibition is 90%.

With `O=C(/C=C/c1ccc(Cl)c(Cl)c1)NCCCCCCN1CCCN(C(=O)Nc2cccc(C(F)(F)F)c2)CC1` as the compound, how does the Inhibition read?
Its Inhibition is 95%.

With `CCC1(CC)NC(N)=NC(=N)N1OCc1ccc(Cl)c(Cl)c1.Cl` as the compound, how does the Inhibition read?
The Inhibition was 94%.

For `COc1ccccc1-c1ccc(CNC(=O)C(CN2CCN(C)CC2)c2ccccc2)cc1` (stereo not given), which Inhibition is on record?
Its Inhibition is 90%.

Which Inhibition does the source give for `O=C(N[C@@H](CC1CCCCC1)C(=O)NC1CCCCCC1)c1ccc(O)c(-c2ccc(Cl)c(Cl)c2)c1` here?
The Inhibition was 99%.

Which Inhibition does the source give for `Cc1ccc(Nc2nccc(NCC(O)c3ccc(C(F)(F)F)cc3)n2)cc1` (stereo not given) here?
The Inhibition was 100%.

With `Cl.c1ccc(Oc2ccc(Nc3nncc4ccccc34)cc2)cc1` as the compound, how does the Inhibition read?
The Inhibition was 86%.

`Cc1[nH]c2c(NCc3ccc(F)cc3)nccc2c1C` was tested. Which Inhibition did it give?
Its Inhibition is 83%.

For `Nc1ncc(Cc2ccc3c(ccc4ccccc43)c2)c(N)n1`, which Inhibition is on record?
Its Inhibition is 97%.

Which Inhibition does the source give for `O=C(/C=C/c1ccc(Cl)c(Cl)c1)NCCCCCN1CCC(NC(=O)Nc2cc(Cl)ccc2Cl)CC1` here?
Its Inhibition is 99%.

How did the Inhibition turn out when `CC1(C)N=C(N)N=C(N)N1c1ccc(Cl)cc1.O=C(O)c1cc2ccccc2c(Cc2c(O)c(C(=O)O)cc3ccccc23)c1O` was run?
The Inhibition was 95%.

Which Inhibition does the source give for `Cc1ccc2cc(C3NC(=O)c4ccccc4N3)c(Cl)nc2c1` (stereo not given) here?
The Inhibition was 91%.

With `CN1CCN(CCCN(Cc2cccc(-c3cccc(CNCCc4ccccc4)c3)c2)C(=O)Nc2ccccc2)CC1.O=C(O)C(F)(F)F` as the compound, how does the Inhibition read?
The Inhibition was 97%.

`CN1CCN(c2ccc(CNc3ccc4ncc(-c5ccc(OC(F)(F)F)cc5)n4n3)cc2)CC1` was tested. Which Inhibition did it give?
Its Inhibition is 94%.

For `Cn1ccnc1-c1nc2ccccn2c1NCC(=O)Nc1ccccc1N1CCCCC1`, which Inhibition is on record?
Its Inhibition is 85%.

For `Clc1cccc(C=NN=c2cc[nH]c3ccccc23)c1`, which Inhibition is on record?
The Inhibition was 100%.

How did the Inhibition turn out when `CCc1cn(C)c2c(N3CCCC3=O)cc(C(=O)N[C@@H](Cc3ccccc3)[C@H](O)CNC(C)(C)c3cccc(OC)c3)cc12` was run?
The Inhibition was 95%.

With `CS(=O)(=O)Nc1ccc(-c2cnc3[nH]cc(-c4ccc(C(=O)O)cc4)c3c2)cc1` as the compound, how does the Inhibition read?
The Inhibition was 95%.

With `CCN(CC)CCNc1ccnc2ccc3ccccc3c12` as the compound, how does the Inhibition read?
The Inhibition was 100%.

How did the Inhibition turn out when `Cn1cncc1-c1ccc2c(-c3ccsc3)cnc(N)c2c1` was run?
The Inhibition was 97%.

For `O=C(Nc1cccc(CN2CCN(Cc3ccc(O)cc3)CC2)c1)c1ccc(Cl)c(Cl)c1.O=C(O)C(F)(F)F`, which Inhibition is on record?
Its Inhibition is 100%.

Which Inhibition does the source give for `CC(C)(C)c1ccc(NC(=O)Nc2ccc(Cn3ncc(N4CCCNCC4)c(Cl)c3=O)cc2)cc1.O=C(O)C(F)(F)F` here?
Its Inhibition is 95%.

Which Inhibition does the source give for `Cc1ccc(F)cc1S(=O)(=O)Nc1ccc(CCN2CCC(N3CCCCC3)CC2)cc1` here?
The Inhibition was 99%.

Which Inhibition does the source give for `N#Cc1ccc(N2CCN(Cc3ccc(-c4ccc(-c5nc6cc(F)ccc6[nH]5)s4)cc3)CC2)nc1.O=C(O)C(F)(F)F` here?
Its Inhibition is 100%.

`O=C(/C=C/c1ccc(Cl)cc1)NCCCCCN1CCCN(C(=O)Nc2ccc(Cl)c(C(F)(F)F)c2)CC1` was tested. Which Inhibition did it give?
Its Inhibition is 95%.

How did the Inhibition turn out when `Fc1ccc2[nH]c(-c3ccc(-c4ccc(CNCCc5ccncc5)cc4)s3)nc2c1.O=C(O)C(F)(F)F` was run?
The Inhibition was 99%.

With `CN(C)CCCn1cncc1-c1ccc2ncnc(Nc3ccc4c(cnn4Cc4ccccc4)c3)c2c1` as the compound, how does the Inhibition read?
The Inhibition was 100%.

`COc1ccc2c(=NN=Cc3cccc(F)c3)cc(C)[nH]c2c1` was tested. Which Inhibition did it give?
Its Inhibition is 100%.

With `C(=Cc1ccccc1)C=NN=c1cc[nH]c2ccccc12` as the compound, how does the Inhibition read?
Its Inhibition is 100%.

With `Cc1ccc(CN2CCCCC(NC(=O)c3cc4ccccc4s3)C2)cc1.O=C(O)C(F)(F)F` (stereo not given) as the compound, how does the Inhibition read?
Its Inhibition is 94%.

How did the Inhibition turn out when `Cc1sc2ncnc(Sc3nnc(N)s3)c2c1C` was run?
The Inhibition was 100%.

How did the Inhibition turn out when `COc1ccc(NC(=O)CCNc2cc(C)nc(NCc3cccc(C)c3)n2)cc1.O=C(O)C(F)(F)F` was run?
The Inhibition was 100%.

`Br.Oc1ccc(CCNCCCCCCNCCc2ccc(Cl)c(Cl)c2)cc1O` was tested. Which Inhibition did it give?
Its Inhibition is 100%.

Each compound was assayed on Plasmodium falciparum (assay: GSK_TCMDC: Inhibition of Plasmodium falciparum Dd2 in whole red blood cells, using parasite LDH activity as an index of growth. Test compounds present at 2uM).
Type: functional

With `Cc1cccc(Oc2cccc3[nH]nc(N)c23)c1` as the compound, how does the Inhibition read?
The Inhibition was 0%.

`COCCNCc1ccc(-c2ccc(CNC3CCN(Cc4ccccc4)CC3)cc2)cc1.O=C(O)C(F)(F)F` was tested. Which Inhibition did it give?
The Inhibition was 61%.

`O=C(/C=C/c1ccc(Cl)c(Cl)c1)N1CCC(CN2CCC(c3c[nH]c4ccncc34)CC2)CC1` was tested. Which Inhibition did it give?
The Inhibition was 72%.

How did the Inhibition turn out when `CCCNC(=O)C1Cc2c([nH]c3ccc(Br)cc23)C2(CCN(CCc3ccccc3)CC2)N1` (stereo not given) was run?
Its Inhibition is 49%.

With `Cc1nc(-c2ccc(-c3ccc(C(=O)Nc4ccc(C(C)C)c(OCCN(C)C)c4)cc3)c(C)c2)no1.O=C(O)C(=O)O` as the compound, how does the Inhibition read?
Its Inhibition is 45%.

With `O=C(NCCCCN1CCN(CC=Cc2ccccc2)CC1)c1ccc(NC(=O)c2cc(Cl)cc(Cl)c2)cc1` as the compound, how does the Inhibition read?
The Inhibition was 63%.

With `CCCCCCCOc1ccc(NC(=O)Nc2ccc(Cn3ncc(N4CCCNCC4)c(Cl)c3=O)cc2)cc1.O=C(O)C(F)(F)F` as the compound, how does the Inhibition read?
The Inhibition was 28%.

`Cc1ccc(C(=O)NC2C(=O)NC2c2ccccc2)c(C)c1` (stereo not given) was tested. Which Inhibition did it give?
Its Inhibition is 0%.

For `O=C(/C=C/c1ccc(Cl)c(Cl)c1)NCCCCCCN1CCCN(C(=O)Nc2cccc(C(F)(F)F)c2)CC1`, which Inhibition is on record?
Its Inhibition is 0%.

Which Inhibition does the source give for `CCC1(CC)NC(N)=NC(=N)N1OCc1ccc(Cl)c(Cl)c1.Cl` here?
The Inhibition was 49%.

How did the Inhibition turn out when `COc1ccccc1-c1ccc(CNC(=O)C(CN2CCN(C)CC2)c2ccccc2)cc1` (stereo not given) was run?
Its Inhibition is 4%.

`O=C(N[C@@H](CC1CCCCC1)C(=O)NC1CCCCCC1)c1ccc(O)c(-c2ccc(Cl)c(Cl)c2)c1` was tested. Which Inhibition did it give?
Its Inhibition is 100%.

With `Cc1ccc(Nc2nccc(NCC(O)c3ccc(C(F)(F)F)cc3)n2)cc1` (stereo not given) as the compound, how does the Inhibition read?
Its Inhibition is 100%.

For `Cl.c1ccc(Oc2ccc(Nc3nncc4ccccc34)cc2)cc1`, which Inhibition is on record?
Its Inhibition is 82%.

Which Inhibition does the source give for `Cc1[nH]c2c(NCc3ccc(F)cc3)nccc2c1C` here?
Its Inhibition is 0%.

Which Inhibition does the source give for `Nc1ncc(Cc2ccc3c(ccc4ccccc43)c2)c(N)n1` here?
Its Inhibition is 3%.

With `O=C(/C=C/c1ccc(Cl)c(Cl)c1)NCCCCCN1CCC(NC(=O)Nc2cc(Cl)ccc2Cl)CC1` as the compound, how does the Inhibition read?
Its Inhibition is 31%.

Which Inhibition does the source give for `CC1(C)N=C(N)N=C(N)N1c1ccc(Cl)cc1.O=C(O)c1cc2ccccc2c(Cc2c(O)c(C(=O)O)cc3ccccc23)c1O` here?
Its Inhibition is 4%.

How did the Inhibition turn out when `Cc1ccc2cc(C3NC(=O)c4ccccc4N3)c(Cl)nc2c1` (stereo not given) was run?
Its Inhibition is 38%.

`CN1CCN(CCCN(Cc2cccc(-c3cccc(CNCCc4ccccc4)c3)c2)C(=O)Nc2ccccc2)CC1.O=C(O)C(F)(F)F` was tested. Which Inhibition did it give?
The Inhibition was 82%.

With `CN1CCN(c2ccc(CNc3ccc4ncc(-c5ccc(OC(F)(F)F)cc5)n4n3)cc2)CC1` as the compound, how does the Inhibition read?
Its Inhibition is 87%.

`Cn1ccnc1-c1nc2ccccn2c1NCC(=O)Nc1ccccc1N1CCCCC1` was tested. Which Inhibition did it give?
The Inhibition was 57%.

With `Clc1cccc(C=NN=c2cc[nH]c3ccccc23)c1` as the compound, how does the Inhibition read?
The Inhibition was 44%.

How did the Inhibition turn out when `CCc1cn(C)c2c(N3CCCC3=O)cc(C(=O)N[C@@H](Cc3ccccc3)[C@H](O)CNC(C)(C)c3cccc(OC)c3)cc12` was run?
The Inhibition was 99%.

For `CS(=O)(=O)Nc1ccc(-c2cnc3[nH]cc(-c4ccc(C(=O)O)cc4)c3c2)cc1`, which Inhibition is on record?
Its Inhibition is 45%.

How did the Inhibition turn out when `CCN(CC)CCNc1ccnc2ccc3ccccc3c12` was run?
The Inhibition was 67%.

With `Cn1cncc1-c1ccc2c(-c3ccsc3)cnc(N)c2c1` as the compound, how does the Inhibition read?
Its Inhibition is 72%.

`O=C(Nc1cccc(CN2CCN(Cc3ccc(O)cc3)CC2)c1)c1ccc(Cl)c(Cl)c1.O=C(O)C(F)(F)F` was tested. Which Inhibition did it give?
The Inhibition was 95%.

For `CC(C)(C)c1ccc(NC(=O)Nc2ccc(Cn3ncc(N4CCCNCC4)c(Cl)c3=O)cc2)cc1.O=C(O)C(F)(F)F`, which Inhibition is on record?
The Inhibition was 33%.

How did the Inhibition turn out when `Cc1ccc(F)cc1S(=O)(=O)Nc1ccc(CCN2CCC(N3CCCCC3)CC2)cc1` was run?
The Inhibition was 15%.

With `N#Cc1ccc(N2CCN(Cc3ccc(-c4ccc(-c5nc6cc(F)ccc6[nH]5)s4)cc3)CC2)nc1.O=C(O)C(F)(F)F` as the compound, how does the Inhibition read?
The Inhibition was 78%.

For `O=C(/C=C/c1ccc(Cl)cc1)NCCCCCN1CCCN(C(=O)Nc2ccc(Cl)c(C(F)(F)F)c2)CC1`, which Inhibition is on record?
Its Inhibition is 1%.

`Fc1ccc2[nH]c(-c3ccc(-c4ccc(CNCCc5ccncc5)cc4)s3)nc2c1.O=C(O)C(F)(F)F` was tested. Which Inhibition did it give?
Its Inhibition is 100%.

How did the Inhibition turn out when `CN(C)CCCn1cncc1-c1ccc2ncnc(Nc3ccc4c(cnn4Cc4ccccc4)c3)c2c1` was run?
Its Inhibition is 77%.

`COc1ccc2c(=NN=Cc3cccc(F)c3)cc(C)[nH]c2c1` was tested. Which Inhibition did it give?
The Inhibition was 100%.

Which Inhibition does the source give for `C(=Cc1ccccc1)C=NN=c1cc[nH]c2ccccc12` here?
The Inhibition was 100%.

For `Cc1ccc(CN2CCCCC(NC(=O)c3cc4ccccc4s3)C2)cc1.O=C(O)C(F)(F)F` (stereo not given), which Inhibition is on record?
Its Inhibition is 8%.

With `Cc1sc2ncnc(Sc3nnc(N)s3)c2c1C` as the compound, how does the Inhibition read?
Its Inhibition is 100%.

How did the Inhibition turn out when `COc1ccc(NC(=O)CCNc2cc(C)nc(NCc3cccc(C)c3)n2)cc1.O=C(O)C(F)(F)F` was run?
The Inhibition was 25%.

For `Br.Oc1ccc(CCNCCCCCCNCCc2ccc(Cl)c(Cl)c2)cc1O`, which Inhibition is on record?
Its Inhibition is 2%.

— ChEMBL document CHEMBL1157539, “Thousands of chemical starting points for antimalarial lead identification” (Nature, 2010)
